Screening results from PubChem.
BoNT A protease: blocks Botulinum neurotoxin A light chain protease; actives 0.17% (n = 360,000); multiplex microsphere protease substrate cleavage, flow cytometry; inhibition, % at 10 µM
Anthrax LF inh2: inhibitors of Bacillus anthracis lethal factor protease; P15917; multiplex microsphere protease cleavage assay, LF; inhibition, % at 10 µM; actives 0.12% (n = 360,000); AID 588501
Target sequence (P15917 whole entry, looked up): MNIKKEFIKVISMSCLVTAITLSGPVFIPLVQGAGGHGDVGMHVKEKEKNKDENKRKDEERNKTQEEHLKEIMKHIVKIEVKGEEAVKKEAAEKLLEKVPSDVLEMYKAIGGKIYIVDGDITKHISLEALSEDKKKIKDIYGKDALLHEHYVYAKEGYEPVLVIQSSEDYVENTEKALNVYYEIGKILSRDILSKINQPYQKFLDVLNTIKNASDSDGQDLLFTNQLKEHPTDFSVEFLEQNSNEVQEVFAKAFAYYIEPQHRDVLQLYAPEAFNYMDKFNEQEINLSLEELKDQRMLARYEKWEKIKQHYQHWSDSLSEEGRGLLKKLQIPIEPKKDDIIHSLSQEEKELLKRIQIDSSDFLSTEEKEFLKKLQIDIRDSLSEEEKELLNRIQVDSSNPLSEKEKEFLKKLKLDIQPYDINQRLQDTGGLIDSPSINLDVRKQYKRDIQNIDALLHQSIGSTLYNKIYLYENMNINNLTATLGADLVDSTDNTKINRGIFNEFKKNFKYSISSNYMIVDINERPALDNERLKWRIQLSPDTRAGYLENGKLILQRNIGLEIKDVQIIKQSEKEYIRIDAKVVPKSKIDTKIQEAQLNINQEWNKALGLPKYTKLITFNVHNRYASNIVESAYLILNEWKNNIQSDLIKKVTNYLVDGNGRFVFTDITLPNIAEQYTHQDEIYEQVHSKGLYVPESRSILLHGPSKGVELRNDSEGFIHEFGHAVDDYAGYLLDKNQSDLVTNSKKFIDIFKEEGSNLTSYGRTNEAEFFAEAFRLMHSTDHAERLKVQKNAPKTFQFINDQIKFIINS
Bead autofluor: flagged as autofluorescent in microsphere protease counterscreen | compound autofluorescence counterscreen, microsphere flow cytometry; stronger effect = higher value | fluorescence intensity (test concentration not listed) | actives 3.1% (n = 360,000) | AID 624483; in the data active = fluorescence intensity above about 16000; inconclusive = no clear call, values can overlap the other calls
BoNT F protease: blocks Botulinum neurotoxin F light chain protease. Multiplex microsphere protease cleavage assay, flow cytometry. inhibition, % at 10 µM. actives 0.22% (n = 360,000); in the data active = inhibition above about 35%, passing the limit was not always enough; inconclusive = no clear call, values can overlap the other calls
Each line names hits and unclear results; the compound was inactive in the other large screens. Compounds with a hit are over-represented: about 3.5% of the library has one in this group of screens. Cut-off read from the data, not from the text of the source, unless noted: active = inhibition above about 30%; inconclusive = no clear call, values can overlap the other calls; inactive = below that.

O=C(c1ccccc1)c1ccc2nc(-c3ccco3)c(-c3ccco3)nc2c1	BoNT A protease 42
COC(=O)C(C(=O)OC)C1C=CCN(C(C)=O)C1 (centres undefined)	none
CCc1cc2c(=O)c(-c3nc4ccccc4n3C)c(C(C)C)oc2c(CN2CCN(C)CC2)c1O	Bead autofluor 20753
CCOc1cccc(N2C(=O)CC(=O)NC2=O)c1	none
O=C(Cc1ccccc1)N1CCCC1c1ccccc1 (centres undefined)	Bead autofluor 21410
COc1ccc(OCC(=O)c2c[nH]c3ccccc23)cc1	none
COc1ccc(NC(=O)N2CCCc3ccccc32)cc1	Bead autofluor 20850
COc1ccc(C=C2CS(=O)(=O)CC(=Cc3ccc(OC)cc3)C2=O)cc1	none
O=C(O)CSc1nnc(-c2ccc3c(c2)OCO3)o1	Bead autofluor 16221
COc1ccc(NC(=O)CN2CCC(C)CC2)cc1	Bead autofluor 17348
CCN1C(=O)[C@H]2[C@@H](c3ccc(-c4ccc(F)cc4)cc3)N[C@@](C)(C(=O)OC)[C@H]2C1=O	none
C=CCNC(=S)N/N=C(\C)c1ccccn1	Bead autofluor 16885
CCOC(=O)C1=C(C)NC2=C(C(=O)CC(C)(C)C2)C1c1cccc(C)n1 (centres undefined)	Bead autofluor 20812
O=C(CCCc1ccccc1)Nc1ccc(Br)cc1F	Anthrax LF inh2 32
CC1=C(C(=O)Nc2ccccc2)C(c2ccc(C)cc2)N=C(Nc2nc3ccccc3o2)N1 (centres undefined)	Bead autofluor 23563
O=C(c1c(F)c(F)c(F)c(F)c1F)N1CCN(c2cccc(C(F)(F)F)c2)CC1	none
CCOc1ccccc1NC(=O)CN1CCC(NC(=O)c2ccccc2)CC1	none
Cc1c(C(=O)OCC(=O)N(C)c2ccccc2)oc2ccccc12	none
Cn1sc(NC(=O)c2cccc(Cl)c2)nc1=O	Bead autofluor 22807
Clc1ccc(OCc2nn3c(C4CCCCC4)nnc3s2)c(Cl)c1	Bead autofluor 22251
COc1nn(C(C)C(=O)N2N=C(C(F)F)CC2(O)C(F)F)cc1[N+](=O)[O-] (centres undefined)	Bead autofluor 20181
CCc1cccc(NC(=O)C2CCCN(S(=O)(=O)c3cnc[nH]3)C2)c1 (centres undefined)	none
O=C(CNCc1ccccc1Cl)Nc1ccc2c(c1)OCCO2	none
COC(=O)c1ccccc1S(=O)(=O)N1CCC(C(=O)Nc2ccc(N3CCOCC3)cc2)CC1	none
Cc1nc(NCCN2CCOCC2)c2nnn(Cc3ccccc3Cl)c2n1	none
Cc1ccc2nc(C3CCCCC3)c(Cc3ccsc3)n2c1	none
O=C(CN1C(=O)NC2(CCCCC2)C1=O)N1CCN(S(=O)(=O)c2ccc(F)c(F)c2F)CC1	Anthrax LF inh2 inconclusive
Cc1cccc(Nc2nc(C)cc(C)c2C#N)c1	BoNT F protease inconclusive
COc1ccc(C(=O)NC(=S)NCc2ccccc2)cc1OC	none
COc1ccc(O)c(-c2cc(-c3ccccc3Cl)[nH]n2)c1	none
CSCCC(N=Cc1c(O)n(-c2ccc(F)cc2)c(=O)[nH]c1=O)C(=O)OC(C)(C)C (centres undefined)	none
CC1=C(C(=O)N2CCOCC2)C(c2ccccc2F)C2=C(CC(C)(C)CC2=O)N1 (centres undefined)	Bead autofluor 19197
COc1ccc(NC(=O)C2CCCN2S(=O)(=O)c2cccs2)c([N+](=O)[O-])c1 (centres undefined)	none
O=c1oc2c(CN3CCCCC3)c(O)ccc2cc1-c1nc2ccccc2[nH]1	Bead autofluor 18384
O=C(Cc1cccs1)Nc1ccc(S(=O)(=O)N2CCCCC2)cc1	BoNT F protease inconclusive
CCCn1nnnc1NCc1ccccc1C	none
CCc1cc(=O)oc2cc(C)c(CN3CCCC3)c(O)c12	Bead autofluor 17050
Cc1nc(Nc2ccccc2)[nH]c(=O)c1CCC(C)C	none
O=C(Nc1ccc2c(c1)OCCO2)c1c(F)cccc1F	BoNT A protease inconclusive, Bead autofluor 20165
CC(C)C(=O)Nc1cccc(NC(=S)NC(=O)c2ccc([N+](=O)[O-])cc2)c1	BoNT A protease inconclusive, Bead autofluor 22965
Cn1c(C(=O)N2CCN(c3cccc(C(F)(F)F)c3)CC2)cc2sccc21	Bead autofluor 21909
CC(=O)Nc1ccc(S(=O)(=O)N2CCC(c3nc4ccc(C)cc4[nH]3)CC2)cc1	Bead autofluor 24362
COC(=O)c1nn(-c2ccc(OC)cc2)c(=O)cc1Oc1ccccc1	Bead autofluor 21753
CCCCNC(=O)C1(C)CCN1C(=O)c1ccc2sccc2c1 (centres undefined)	none
CCN(CC)CCCN(Cc1cc2cc3c(cc2[nH]c1=O)OCO3)C(=O)Nc1ccccc1OC	none
COc1ccc(CN2CCNC(=O)C2CC(=O)N(C)C2CCCCC2)cc1OC (centres undefined)	none
CC1CC(=O)N(Cc2ccccc2)c2ccccc2N1C=O (centres undefined)	Bead autofluor 20499
CCOC(=O)c1oc2ccc(S(=O)(=O)N3CCOCC3)cc2c1C	BoNT A protease inconclusive, Bead autofluor 16344
